# Results as given in PubChem BioAssay (EPA / NIEHS).
# Several values for one entry are separate records, joined by “and”; a condition that tells them apart may be missing. Equal values may be shown once. Inconclusive results are not listed. Activity calls are given as the source filed them. How the source made its calls, unless noted: active means hit-call score of the fitted dose curve at least 0.9, where 1 is the maximum; inactive means score below 0.9.
# Key:
# [1] = CCTE_Shafer_MEA_acute_synchrony_index: CCTE's Neural Acute Assay for Synchrony, Shafer Lab (AID 2284027);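 further: network synchrony index of spontaneous spiking in primary rat cortical neurons on MEAs; fitted for loss of signal so actives lower synchrony relative to DMSO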
# How it was run: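 Spontaneous firing of mature rat cortical networks is captured extracellularly on microelectrode arrays at 37 C, with wells needing ≥10 active electrodes. Each compound (0.03-40 uM) is judged by the change in synchrony index from baseline over 40 min.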
# [2] = molecular target: Estrogen receptor (Homo sapiens) (UniProt P03372); test: CCTE_Deisenroth_AIME_384WELL_LUC_Active: CCTE's 384-well Estrogen Receptor Transactivation Assay with AIME metabolic competence (ERTA luciferase; metabolism positive), Deisenroth Lab (AID 2284030; active means hit-call score of the fitted dose curve at least 0.9, where 1 is the maximum)
# Chain of Estrogen receptor (Homo sapiens) (P03372 whole entry, looked up): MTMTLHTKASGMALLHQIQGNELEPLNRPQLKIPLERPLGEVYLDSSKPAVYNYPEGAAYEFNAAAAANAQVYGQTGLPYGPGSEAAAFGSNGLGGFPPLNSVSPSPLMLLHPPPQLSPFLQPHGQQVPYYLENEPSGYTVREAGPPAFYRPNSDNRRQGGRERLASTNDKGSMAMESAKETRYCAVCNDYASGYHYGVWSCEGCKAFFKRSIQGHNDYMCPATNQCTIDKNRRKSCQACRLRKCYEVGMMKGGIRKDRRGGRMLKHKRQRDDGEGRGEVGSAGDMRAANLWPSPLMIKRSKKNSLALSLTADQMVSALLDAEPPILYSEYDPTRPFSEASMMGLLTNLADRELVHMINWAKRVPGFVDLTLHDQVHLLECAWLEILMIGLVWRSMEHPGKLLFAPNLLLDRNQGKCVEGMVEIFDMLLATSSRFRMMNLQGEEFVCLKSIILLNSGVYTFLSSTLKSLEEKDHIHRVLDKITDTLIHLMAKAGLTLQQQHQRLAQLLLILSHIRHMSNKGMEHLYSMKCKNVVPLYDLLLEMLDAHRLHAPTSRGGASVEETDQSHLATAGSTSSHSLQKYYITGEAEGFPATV
# How it was run: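 Test chemicals (10-point series, 0.002 - 200 uM) were preincubated 2 hours with alginate-immobilized phenobarbital/beta-naphthoflavone-induced male Sprague Dawley rat liver S9; conditioned medium then went onto VM7Luc4E2 breast cells for 24 hour. Luciferase gain-of-signal fitted relative to 17beta-estradiol.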
# [3] = CCTE_Shafer_MEA_dev_firing_rate_mean: CCTE's Neural Network Formation Assay for Mean Firing Rate, Shafer Lab (AID 2284031);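 on AC50: curve fitted for loss of firing so AC50 reflects decreased mean firing rate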
# How it was run: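 Developing rat cortical networks on MEA plates undergo 12-day compound exposure. Firing frequency, averaged across active electrodes, is integrated as area under the curve over four recording days, referenced to DMSO.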
# [4] = CCTE_Shafer_MEA_dev_per_burst_spike_percent: CCTE's Neural Network Formation Assay for Percent of Spikes in a Burst, Shafer Lab (AID 2284032);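 on AC50: fitted as a decrease in burst spike percentage below DMSO baseline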
# How it was run: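 Rat primary cortical neurons on 16-electrode MEA wells, dosed from plating day 0 for 12 days with renewal on DIV 5 and 9; spikes-in-bursts percentage averaged over bursting electrodes, collapsed as AUC across days 5, 7, 9, 12; loss direction versus DMSO.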
# [5] = CCTE_Deisenroth_AIME_384WELL_CTox_Inactive: Cytotoxicity Assessment (CTOX) in CCTE's 384-well Estrogen Receptor Transactivation Assay without AIME metabolic competence (metabolism negative), Deisenroth Lab (AID 2284039; active means hit-call score of the fitted dose curve at least 0.9, where 1 is the maximum;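 further: cell viability via live-cell protease substrate cleaved to fluorescent probe; cells exposed 24 h to medium preincubated 2 h with alginate-water beads without S9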)
# How it was run: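 Metabolism-negative arm: chemicals (10-point, 0.002 - 200 uM) preincubated 2 h with alginate-water lids, medium moved onto VM7Luc4E2 cells for 24 h. Fluorescent live-cell protease readout; bidirectional curve fit.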
# [6] = CCTE_Shafer_MEA_dev_active_electrodes_number: CCTE's Neural Network Formation Assay for Number of Active Electrodes, Shafer Lab (AID 2284040; active means hit-call score of the fitted dose curve at least 0.9, where 1 is the maximum;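 on AC50: potency for loss of active electrodes versus DMSO so lower counts are hits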)
# How it was run: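 Rat cortical primary cultures, 1.5 x 10^5 cells/well, PEI-coated MEA, laminin drop. Continuous exposure DIV 0–12; full media/compound change DIV 5, 9. Readout: electrodes with mean firing ≥5 spikes/min; AUC across days; loss vs DMSO.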
# [7] = molecular target: Estrogen receptor (Homo sapiens) (UniProt P03372); test: CCTE_Deisenroth_AIME_384WELL_LUC_Shift: CCTE's 384-well Estrogen Receptor Transactivation Assay with AIME metabolic competence data shift (ERTA luciferase; difference in metabolism positive and negative), Deisenroth Lab (AID 2284041);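 further: shift is response with S9 minus without S9 so positive means metabolism raised ER signal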
# How it was run: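 Here, parent compounds undergo 2 h phase I metabolism by PB/BNF-induced rat S9 before 24 h transactivation in VM7Luc4E2 cells; the curve models S9-positive minus S9-negative response over a 10-point series.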
# [8] = CCTE_Shafer_MEA_dev_burst_rate: CCTE's Neural Network Formation Assay for Burst Rate, Shafer Lab (AID 2284042);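 on AC50: potency for loss of burst rate below DMSO control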
# How it was run: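 Cells plated, treated day 0; recorded DIV 5, 7, 9, 12; fed and re-treated DIV 5, 9. Endpoint: bursts per recording time, active-electrode well mean, trapezoidal AUC, fitted in decreasing direction against DMSO baseline.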
# [9] = CCTE_Shafer_MEA_dev_per_burst_interspike_interval: CCTE's Neural Network Formation Assay for Burst Interspike Interval, Shafer Lab (AID 2284044);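 further: mean spike spacing inside bursts as AUC over recordings on days 5 7 9 12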;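 on AC50: potency for a decrease of within-burst interspike interval below DMSO level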
# How it was run: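 Rat cortical primary cultures, 16 electrodes/well; compound from plating, renewed with full media change DIV 5 and 9. Spikes via adaptive detector; per-burst ISI well-mean over active bursting electrodes; AUC of DIV 5/7/9/12 recordings; loss-direction fit vs DMSO.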
# [10] = CCTE_Shafer_MEA_dev_burst_duration_mean: CCTE's Neural Network Formation Assay for Mean Burst Duration, Shafer Lab (AID 2284045)
# How it was run: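 Primary rat cortical neurons on PEI-coated 16-electrode MEA wells, exposed from plating through day 12 with compound renewed at DIV 5 and 9; spontaneous activity recorded days 5, 7, 9, 12. Well-mean burst duration collapsed as trapezoidal AUC, fitted for loss versus DMSO.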
# [11] = CCTE_Shafer_MEA_dev_interburst_interval_mean: CCTE's Neural Network Formation Assay for Mean Interburst Interval, Shafer Lab (AID 2284046);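 further: well-mean interburst interval of bursting electrodes as AUC over four recording days; curve fitted for decrease in interburst interval relative to DMSO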
# How it was run: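 Developing rat cortical networks on 48-well MEAs receive compound from the day of plating. Burst intervals from each active electrode are averaged per well, and AUC over the recording days is fitted in the negative direction against DMSO.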
# [12] = CCTE_Shafer_MEA_dev_network_spike_number: CCTE's Neural Network Formation Assay for Number of Network Spikes, Shafer Lab (AID 2284048);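 further: synchronized bursts across electrodes counted on days 5 7 9 12 and integrated as AUC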;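 on AC50: fit as a loss of signal meaning fewer network spikes than DMSO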
# How it was run: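 Primary rat cortical neurons were seeded at 1.5 x 10^5 cells/well on PEI-coated 16-electrode MEA wells with laminin, exposed from plating day 0, compound renewed at DIV 5 and 9. Network spikes were recorded on days 5, 7, 9, 12 and summarized as trapezoidal AUC versus DMSO.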
# [13] = CCTE_Shafer_MEA_dev_network_spike_peak: CCTE's Neural Network Formation Assay for Mean Number of Electrodes in Network Spike, Shafer Lab (AID 2284049);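 on AC50: fitted for loss of signal meaning fewer electrodes in network spikes than DMSO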
# How it was run: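 Continuous 12-day exposure of rat cortical cultures, starting at plating, on MEA plates. Endpoint: electrodes participating in network-spike peaks, AUC across DIV 5–12, DMSO as negative control.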
# [14] = CCTE_Shafer_MEA_dev_per_network_spike_spike_number_mean: CCTE's Neural Network Formation Assay for Mean Number of Spikes in a Network Spike, Shafer Lab (AID 2284053);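 on AC50: fitted as decrease in spikes per network spike relative to DMSO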
# How it was run: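 Continuous twelve-day exposure of developing rat cortical networks grown over 16 microelectrodes per well; spontaneous firing is captured at four time points, and the per-network-spike spike number is integrated over development by trapezoidal AUC.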
# [15] = CCTE_Shafer_MEA_dev_per_network_spike_spike_percent: CCTE's Neural Network Formation Assay for Percent of Spikes in a Network Spike, Shafer Lab (AID 2284054)
# How it was run: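 Primary rat cortical neurons on 16-electrode MEA wells (PEI-coated, laminin at plating), exposed from day 0 with renewal at DIV 5 and 9; spikes within 0.05 s of network-spike peaks over total spikes, AUC across days 5, 7, 9, 12.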
# [16] = CCTE_Deisenroth_AIME_384WELL_CTox_Active: Cytotoxicity Assessment (CTOX) in CCTE's 384-well Estrogen Receptor Transactivation Assay with AIME metabolic competence (metabolism positive), Deisenroth Lab (AID 2284037; active means hit-call score of the fitted dose curve at least 0.9, where 1 is the maximum;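 further: chemicals first conditioned 2 h by alginate-bound induced rat liver S9 before cells; activity means signal loss indicating cell death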)
# How it was run: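 VM7Luc4E2 breast cells received medium pre-incubated 2 h with chemical over alginate microspheres holding induced male Sprague Dawley rat liver S9; viability read 24 h later by protease-substrate fluorescence. Loss of signal, bidirectional fit, 0.002–200 uM.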
# [17] = CCTE_Shafer_MEA_dev_inter_network_spike_interval_mean: CCTE's Neural Network Formation Assay for Mean Inter-network Spike Interval, Shafer Lab (AID 2284047)
# How it was run: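 Rat cortical cultures, 1.5 x 10^5 cells/well on 48-well MEA plates; continuous exposure days 0–12, medium and compound refreshed DIV 5, 9. Mean time between consecutive network-spike peaks; AUC across DIV 5/7/9/12; DMSO baseline, negative fitting direction.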
# DIO2 (gene 1734) = test: CCTE_GLTED_hDIO2: CCTE's human Deiodinase 2 (DIO2) Inhibition Assay, Great Lakes Toxicology and Ecology Division (GLTED) Lab (AID 2284050; active means hit-call score of the fitted dose curve at least 0.9, where 1 is the maximum)
# How it was run: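 In this cell-free test, chemicals are exposed to human deiodinase type 2 for 3 hours. Released iodide is determined spectrophotometrically via the Sandell-Kolthoff method, and signal loss relative to DMSO is fitted.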
structure (smiles),measurement,setting,value
ClC1=C(Cl)[C@]2(Cl)[C@@H]3[C@H]4C[C@H]([C@@H]5O[C@H]45)[C@@H]3[C@@]1(Cl)C2(Cl)Cl,AC50,[1],24.8 nM (active)
same,AC50,[2],2.76 µM (active)
same,outcome,[3],inactive
same,outcome,[4],inactive
same,outcome,[5],inactive
same,outcome,[6],inactive
same,AC50,[7],1.75 µM (active)
same,outcome,[8],inactive
same,outcome,[9],inactive
same,outcome,[10],inactive
same,outcome,[11],inactive
same,outcome,[12],inactive
same,outcome,[13],inactive
same,outcome,[14],inactive
same,outcome,[15],inactive
CCC(C)(c1ccc(O)cc1)c1ccc(O)cc1,outcome,[1],inactive
same,AC50,[2],0.927 µM (active)
same,outcome,[3],inactive
same,outcome,[4],inactive
same,AC50,[16],164 µM (active)
same,AC50,[5],189 µM (active)
same,AC50,[6],4.56 µM (active)
same,AC50,[7],0.107 µM (active)
same,outcome,[8],inactive
same,outcome,[9],inactive
same,outcome,[10],inactive
same,outcome,[11],inactive
same,outcome,[17],inactive
same,outcome,[12],inactive
same,AC50,[13],10 µM (active)
same,outcome,[14],inactive
same,outcome,[15],inactive
C=CC(N)=O,outcome,[1],inactive
same,outcome,[3],inactive
same,outcome,[4],inactive
same,outcome,[6],inactive
same,outcome,[8],inactive
same,outcome,[9],inactive
same,outcome,[10],inactive
same,outcome,[11],inactive
same,outcome,[17],inactive
same,outcome,[12],inactive
same,outcome,[13],inactive
same,outcome,[14],inactive
same,outcome,[15],inactive
CCC(C)(CC)c1cc(NC(=O)c2c(OC)cccc2OC)on1,outcome,[1],inactive
ClC(Cl)=C(c1ccc(Cl)cc1)c1ccc(Cl)cc1,outcome,[1],inactive
same,AC50,[3],4.06 µM (active)
same,AC50,[4],5.67 µM (active)
same,AC50,[6],4.01 µM (active)
same,AC50,[8],4.06 µM (active)
same,AC50,[9],7.73 µM (active)
same,outcome,[10],inactive
same,AC50,[11],7.75 µM (active)
same,outcome,[17],inactive
same,AC50,[12],1.23 µM (active)
same,AC50,[13],4 µM (active)
same,AC50,[14],3.63 µM (active)
same,AC50,[15],3.83 µM (active)
ClC1=C(Cl)[C@]2(Cl)[C@@H]3[C@@H]4C[C@@H]([C@H]5O[C@@H]45)[C@@H]3[C@@]1(Cl)C2(Cl)Cl,AC50,[1],117 nM (active)
same,AC50,[3],8.23 µM (active)
same,AC50,[4],24.2 µM (active)
same,AC50,[8],5.67 µM (active)
same,AC50,[9],4.03 µM (active)
same,outcome,[10],inactive
same,outcome,[11],inactive
same,outcome,[17],inactive
same,AC50,[12],0.492 µM (active)
same,AC50,[13],10.8 µM (active)
same,outcome,[14],inactive
same,AC50,[15],15 µM (active)
CCCN(CCC)N=O,outcome,[1],inactive
same,outcome,[2],inactive
same,outcome,[16],inactive
same,outcome,[5],inactive
same,outcome,[7],inactive
CC#Cc1cc(C)nc(Nc2ccccc2)n1,AC50,[1],6460 nM (active)
same,AC50,DIO2 (gene 1734),22.2 µM (active)
CCSC(=O)N(CC)C1CCCCC1,AC50,[1],3610 nM (active)
COc1ccc(O)c(C(C)(C)C)c1,AC50,[1],15 µM (active) and 3.93 µM (active) and 33 µM (active)
same,outcome,[2],inactive
same,outcome,[3],inactive
same,outcome,[4],inactive
same,outcome,[16],inactive
same,outcome,[7],inactive
same,outcome,[8],inactive
same,outcome,[9],inactive
same,outcome,[10],inactive
same,outcome,[11],inactive
same,outcome,[17],inactive
same,outcome,[12],inactive
same,outcome,[13],inactive
same,outcome,[14],inactive
same,outcome,[15],inactive
